Only some compounds are listed: those with a hit (about 2.2% of all), similar ones and a draw of the others.
GC-B act: GC-B (human) receptor activation; P20594; HEK293-GC-B cells, CNP EC30, cGMP TR-FRET; 0% at EC30 CNP, 100% saturating CNP; 370,000 compounds, 0.11% hits; activation, % at 10 µM;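 active means activation at 10 µM reaching about 35% in either raw or pattern-adjusted values, limit read from the data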
ADAM10 inh: ADAM10 inhibition, QFRET primary screen | inhibition, % at 7 µM | recombinant ADAM10, EDANS/DABCYL FRET peptide cleavage, 3 h | 370,000 compounds, 0.62% hits | AID 720582;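 active means inhibition above a per-campaign cutoff equal to the mean of compounds falling between control-based bounds plus 3 SD, cut at about 20% in these data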;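 further: 0% = DMSO wells while the 100% control is not disclosed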
ADAM17 inh: ADAM17 inhibition, QFRET primary screen; P78536; 370,000 compounds, 0.83% hits; recombinant ADAM17, EDANS/DABCYL FRET peptide cleavage; AID 720648; inhibition, % at 6.95 µM;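 active means inhibition above the mean of compounds lying between control limits plus 3 SD, set per campaign, cut at about 8.5% in these data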;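 further: 0% = DMSO-only wells as the low control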
NPR1 activator: GC-A (human) enzyme activation; activation, % at 10 µM; HEK293 GC-A cells, cGMP TR-FRET, EC30 ANP; 0% at EC30 ANP, 100% saturating ANP; AID 1671463; P16066; 370,000 compounds, 0.14% hits; in the data active means activation above about 40%
Target sequence (P16066 whole entry, looked up): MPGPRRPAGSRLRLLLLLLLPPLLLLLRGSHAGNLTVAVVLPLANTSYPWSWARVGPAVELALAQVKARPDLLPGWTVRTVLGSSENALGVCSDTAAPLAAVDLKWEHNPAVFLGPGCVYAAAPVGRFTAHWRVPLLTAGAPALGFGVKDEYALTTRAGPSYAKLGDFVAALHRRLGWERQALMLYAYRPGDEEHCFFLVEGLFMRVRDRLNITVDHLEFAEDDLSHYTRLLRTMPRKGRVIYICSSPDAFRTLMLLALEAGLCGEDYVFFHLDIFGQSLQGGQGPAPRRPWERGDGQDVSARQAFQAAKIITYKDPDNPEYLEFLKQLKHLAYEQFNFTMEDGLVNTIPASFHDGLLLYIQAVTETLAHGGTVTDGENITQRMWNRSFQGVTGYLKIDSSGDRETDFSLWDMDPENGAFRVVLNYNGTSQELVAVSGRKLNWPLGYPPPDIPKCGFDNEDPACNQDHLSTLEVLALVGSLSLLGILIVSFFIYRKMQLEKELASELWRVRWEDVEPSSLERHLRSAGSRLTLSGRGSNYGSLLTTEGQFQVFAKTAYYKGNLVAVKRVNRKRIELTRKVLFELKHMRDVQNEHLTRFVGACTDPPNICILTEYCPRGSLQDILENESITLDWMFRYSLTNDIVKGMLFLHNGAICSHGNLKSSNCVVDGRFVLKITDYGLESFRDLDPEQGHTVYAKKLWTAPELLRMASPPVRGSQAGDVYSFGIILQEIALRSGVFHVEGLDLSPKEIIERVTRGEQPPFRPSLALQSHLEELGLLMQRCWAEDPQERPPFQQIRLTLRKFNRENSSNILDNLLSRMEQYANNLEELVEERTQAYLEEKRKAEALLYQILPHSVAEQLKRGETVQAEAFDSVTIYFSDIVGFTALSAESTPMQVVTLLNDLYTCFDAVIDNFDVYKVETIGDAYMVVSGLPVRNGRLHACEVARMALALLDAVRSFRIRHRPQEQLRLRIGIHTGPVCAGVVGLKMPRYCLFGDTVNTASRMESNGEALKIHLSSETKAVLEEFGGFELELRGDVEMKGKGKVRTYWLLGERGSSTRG
proKLK7 act: activators of human kallikrein-7 zymogen | 370,000 compounds, 0.9% hits | activation, % at 7 µM | purified proKLK7, EDANS-DABCYL substrate fluorescence; 100% is mature enzyme control, 0% vehicle | P49862;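 active means activation above the mean of all tested compounds plus 3 SD, computed per campaign excluding outliers beyond control limits, cut at about 13% in these data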
proKLK7 act conf: confirmation of human kallikrein-7 zymogen activators. 3,200 compounds, 68% hits. shares compounds with proKLK7 act. AID 686949. activation, % at 7 µM. purified proKLK7, EDANS-DABCYL substrate fluorescence; scaled: vehicle 0, mature enzyme 100;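 active means activation, as change over the incubation, above the mean of all tested compounds plus 3 SD, cut at about 13% in these data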
EDANS-DABCYL int: optically interferes with EDANS-DABCYL signal, flagging KLK7 hits; EDANS-DABCYL substrate fluorescence interference, no enzyme, 4 h; solvent 0%, active enzyme control 100%; 3,200 compounds, 80% hits; activation, % at 7 µM; shares compounds with proKLK7 act;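 active means activation above the all-compound mean plus 3 SD, ignoring values outside control-based bounds, cut at about 4.8% in these data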;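 further: value is the 4 h activation minus the activation read at time zero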
* hit, by the source's call; i = inactive; nt = not tested or not shown.

SMILES	GC-B act	ADAM10 inh	ADAM17 inh	NPR1 activator	proKLK7 act	proKLK7 act conf	EDANS-DABCYL int
Cn1c(=O)c2[nH]c(SCC(=O)NCCc3cccc(F)c3)nc2n(C)c1=O	-4	-8	3	5	0	nt	nt
Cc1ccc(S(=O)(=O)N2CCOCC2)cc1C(=O)N1C(=O)c2cccc(N)c2C1=O	-1	-70	-23	0	-5	nt	nt
CCOC(=O)Cc1nc(N2CCN(C(=O)C3CCCO3)CC2)c2c(C)c(C(=O)OCC)sc2n1 (configuration not stated)	0	-12	-1	2	0	nt	nt
Nc1c(C(=O)NCCN2CCOCC2)c2nc3ccccc3nc2n1-c1ccccc1	-2	i	i	-3	28*	8	9.1*
Cc1ccc(-c2nnc(N(C)C(=O)C3CCCO3)s2)cn1 (configuration not stated)	3	-10	-5	3	3	nt	nt
CCNS(=O)(=O)c1ccc(CCC(=O)Nc2ccccc2)cc1	4	1	-2	1	0	nt	nt
CCOc1ccccc1C(=O)Oc1ccc2ccc(=O)oc2c1	1	i	-272	3	190*	305*	248*
COc1ccc2c(c1)[C@H]1[C@H](CO2)[C@H](c2ccccc2)[C@]2(C)C(=O)Nc3ccc(Cl)cc3C(=O)N12	0	15	8	-4	-3	nt	nt
COC(=O)[C@]12C[C@H](CC(=O)N3CCOCC3)C(=O)N(CCc3ccc(OC)c(OC)c3)C1=C[C@H](C1CCCC1)O[C@@H]2C	7	6	2	-3	-1	nt	nt
N#Cc1cccc(-n2cc(COC(=O)NCCc3ccccc3)nn2)c1	-5	2	-2	-8	0	nt	nt
CC[C@@]1(O)C(=O)OCc2c1cc1n(c2=O)Cc2cc3c(N)cccc3nc2-1	-2	-129	-27	-6	27*	78*	90*
Nc1c(Cl)cc(Cl)cc1C(=O)OCC(=O)NC1CC1	-4	i	-479	-4	22*	36*	33*
Cn1c(=O)c2cc(NC(=S)NCc3ccccc3F)ccc2n1C	6	i	i	6	34*	10	8.7*
CCNc1ccc2c(Cl)cc(=O)oc2c1	-1	i	-168	-3	25*	30*	38*
CCOc1ccc2nc(NCCNC(=O)CC)c(C#N)cc2c1	-2	i	-172	1	29*	40*	44*
COC(=O)[C@]12C[C@H](CC(=O)NCCCN3CCCC3=O)C(=O)N(Cc3ccc(Cl)cc3Cl)C1=C[C@H](COCc1ccccc1)O[C@@H]2C	6	-2	-4	-4	1	nt	nt
O=C(CSc1nnc(-c2ccccn2)n1-c1ccc(Cl)cc1)Nc1ccc(S(=O)(=O)Nc2nccs2)cc1	-2	7	4	2	0	nt	nt
Cc1cc(=O)oc2c3c(cc(OCC(=O)NC(Cc4ccc(Cl)cc4)C(=O)O)c12)OC(C)(C)CC3 (configuration not stated)	-1	i	i	2	13*	8	3
Cc1ccc(NC(=O)C2CC3CCC2C3)c(C)c1 (configuration not stated)	3	-9	-4	-2	nt	nt	nt
CC(=O)Oc1cc2oc(=O)cc(C)c2cc1Cl	-2	i	i	0	82*	368*	377*
CCOC(=O)c1cnc2cc3c(cn2c1=O)CCCC3	-4	i	i	3	13*	6	10*
COc1ccc(C2C(C(=O)N3CCOCC3)CC(=O)N2c2ccc(OC)cc2)cc1 (configuration not stated)	-8	-2	-2	-7	0	nt	nt

Compound activity from PubChem.
